# Data reported in PubChem BioAssay (NCATS).
# Results filed as inconclusive are left out. Active and inactive are the calls of the source. Calls come from the whole dose curve; as a rule, active = well fitted inhibition curve with a large enough effect; inconclusive = small, poorly fitted or top-dose-only effect; inactive = flat fitted curve, though single readings scatter.
# Tested on: KB-3-1
# Assay: Cytotoxic Profiling of Annotated Libraries Using Quantitative High-Throughput Screening (AID 1296008); note: nearly all actives have a fitted effect of over 60% in size
# Conditions: Five cell lines viability, CellTiter-Glo ATP luminescence, 48-72 h; max response: stronger effect = lower value
# How it was run: (§1)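 Cytotoxicity was measured as CellTiter-Glo ATP luminescence, read after 10 min at room temperature. Compound treatment of the cells lasted 48 or 72 hr at 37 degrees Celsius in a qHTS format.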
# % is set by controls: 0 for no effect and ±100 for the full control effect.
Compound,outcome,max response
COc1cc(CCc2ccccc2)c(C(=O)O)c2c1CC(C(C)(C)O)O2 (stereo unspecified),inactive,–
CCCCCCc1cccc(NC(=O)[C@H](N)CCP(=O)(O)O)c1,inactive,–
CC(C)CC(=O)n1cc(C(N)=O)c(=O)cc1C(O)c1ccccc1 (stereo unspecified),inactive,–
CC(C)C(C#N)O[C@@H]1O[C@H](CO[C@@H]2OC[C@](O)(CO)[C@H]2O)[C@@H](O)[C@H](O)[C@H]1O (stereo partly specified),–,5.78% (inactive)
COc1ccc(/C=C/C(=O)O[C@H]2[C@@H]3C=CO[C@@H](O[C@@H]4O[C@H](CO)[C@@H](O)[C@H](O)[C@H]4O)[C@@H]3[C@@]3(CO)O[C@@H]23)cc1O,inactive,–
C=C1CC23CC1(O)CCC2C1=CC2OC(=O)C(C)(C2O)C1C3C(=O)O (stereo unspecified),inactive,–
COc1cc(/C=C/C(=O)OC[C@H]2O[C@H](O[C@]3(CO)O[C@H](CO)[C@@H](O)[C@@H]3O)[C@H](O)[C@@H](O)[C@@H]2O)cc(OC)c1O,–,-1.09% (inactive)
C(#Cc1cccc(CN2CCOCC2)c1)CCN1CCCCC1,–,2.31% (inactive)
COc1cc(C)c(C(=O)O[C@H]2[C@@H](O)[C@H](n3ccc(=O)[nH]c3=O)O[C@@H]2CO)c(OC)c1,–,-4.86% (inactive)
C[C@@]12C[C@]3(O)O[C@H](O1)[C@]1(COC(=O)c4ccccc4)[C@H]3C[C@@]12O[C@@H]1O[C@H](COC(=O)c2ccccc2)[C@@H](O)[C@H](O)[C@H]1O,–,1.05% (inactive)
C[C@@H]1O[C@@H](O[C@H]2[C@H](O)[C@@H](C(=O)O)O[C@@H](O[C@H]3CC[C@@]4(C)C(CC[C@]5(C)C4CC=C4C6CC(C)(C)CC[C@]6(C(=O)O)CC[C@]45C)C3(C)C)[C@@H]2O[C@@H]2O[C@H](CO)[C@@H](O)[C@H](O)[C@H]2O)[C@H](O)[C@H](O)[C@H]1O (stereo partly specified),inactive,–
CC(=O)N1CCN(NC(=O)c2ccc(F)cc2)CC1,–,8.34% (inactive)

# Tested on: NIH3T3
# Assay: as above
# Conditions: Five cell lines viability, CellTiter-Glo ATP luminescence, 48-72 h; max response: stronger effect = lower value
# How it was run: as §1
Compound,outcome,max response
C[C@]12CCC[C@](C)(C(=O)O)C1CCC13C=C(CO)C(CCC12)C3 (stereo partly specified),inactive,–
O=C(c1ccc(C#Cc2cccc(F)c2)cn1)N1CC2CC2C1 (stereo unspecified),–,3.17% (inactive)
C[C@H]1[C@H](C)CC[C@]2(C(=O)O)CC[C@]3(C)C(=CC[C@@H]4[C@@]5(C)C[C@@H](O)[C@H](O)[C@@](C)(CO)[C@@H]5CC[C@]43C)[C@H]12,–,4.85% (inactive)
C/C=C/C=C/C(CC(=O)O)Nc1ccc(C=O)cc1 (stereo unspecified),–,3.97% (inactive)
C[C@@H]1O[C@@H](O[C@H]2[C@H](OC(=O)[C@]34CCC(C)(C)C[C@H]3C3=CCC5[C@@]6(C)C[C@H](O)[C@H](O[C@@H]7O[C@H](CO)[C@@H](O[C@@H]8O[C@H](CO)[C@@H](O)[C@H](O)[C@H]8O)[C@H](O)[C@H]7O)[C@@](C)(CO)C6[C@H](O)C[C@@]5(C)[C@]3(C)C[C@H]4O)OC[C@H](O)[C@@H]2O)[C@H](O)[C@H](O)[C@H]1O[C@@H]1OC[C@@H](O)[C@H](O[C@@H]2OC[C@](O)(CO)[C@H]2O)[C@H]1O (stereo partly specified),–,4.2% (inactive)
CC(C)(O)c1ccc2c(c1)C(=O)CC1[C@](C)(CO)CCC[C@]21C (stereo partly specified),–,-3.87% (inactive)
CC(=O)C1CCC2(C)C3=C(CCC12C)C1(C)CCC(=O)C(C)(C)C1CC3 (stereo unspecified),–,-0.504% (inactive)
C[C@@H]1C/C=C/C=C\C=C\C=C\[C@H](O[C@@H]2O[C@H](C)[C@@H](O)[C@H](N)[C@@H]2O)C[C@@H]2O[C@](O)(C[C@@H](O)C[C@H]3O[C@@H]3/C=C/C(=O)O1)C[C@H](O)[C@H]2C(=O)O,–,-11.8% (inactive)
COC(=O)C[C@@H]1C(C(=O)O)=CO[C@@H](O[C@@H]2O[C@H](CO)[C@@H](O)[C@H](O)[C@H]2O)/C1=C\COC(=O)/C=C\c1ccccc1,–,-14.1% (inactive)
CC1CCC2C(C(=O)O)=CC3C(O)C(C)(C)CC123 (stereo unspecified),–,-3.55% (inactive)
CC(C)(O)/C=C1/C(=O)C(C)(C)C(=O)C(C)(C)C1(O)O[C@@H]1O[C@H](COC(=O)c2cc(O)c(O)c(O)c2)[C@@H](O)[C@H](O)[C@H]1O (stereo partly specified),–,4.71% (inactive)
Cc1cc(O)c(C(C)C)cc1O[C@@H]1O[C@H](CO)[C@@H](O)[C@H](O)[C@H]1O,–,1.36% (inactive)
O=C1CC(c2ccc([N+](=O)[O-])cc2)=NN1c1ccccc1,–,2.7% (inactive)
C=C1[C@H]2[C@H](O[C@@H]3O[C@H](COC(=O)/C=C/c4cc(OC)c(O)c(OC)c4)[C@@H](O)[C@H](O)[C@H]3O)OC=C(C(=O)O)[C@H]2C[C@@H]1O,–,4.54% (inactive)
C/C=C(\C)C(=O)OC[C@H]1O[C@H](O[C@H]2O[C@H](CO)[C@@H](OC(=O)/C(C)=C/C)[C@H](O)[C@H]2O[C@@H]2O[C@H](CO)[C@@H](O)[C@H](O)[C@H]2O)[C@H](O[C@@H]2O[C@H](CO)[C@@H](O)[C@H](O)[C@H]2O)[C@@H](O)[C@@H]1O,–,2.61% (inactive)
CN1CC[C@@H](NC(=O)Nc2ccc(C#N)cc2)C[C@@H]1c1nc2ccccc2[nH]1,–,4.24% (inactive)
O=C(O)c1cc(O[C@@H]2O[C@H](CO[C@@H]3OC[C@@H](O)[C@H](O)[C@H]3O)[C@@H](O)[C@H](O)[C@H]2O)c2ccccc2c1O,–,-7.85% (inactive)
O=c1ccn(C2OC(CO)C(O)C2O)c(=O)[nH]1 (stereo unspecified),–,1.59% (inactive)
Clc1ccc(CN[C@H]2CCN(c3ncc(Br)cn3)C2)c(Cl)c1,–,4.57% (inactive)
C=C1C(=O)OC2/C=C(\C)CC/C=C(\C(=O)O)CC/C=C(\C)CCC12 (stereo unspecified),–,2.63% (inactive)

Compound,outcome,max response
C=CC1(C)C=C2C(=O)CC3C(C)(C)CCCC3(C(=O)O)C2(O)CC1 (stereo unspecified),–,-3.47% (inactive)
COc1c(C)c2c(c(O)c1C/C=C(\C)CC/C=C(\C)CCC(=O)O)C(=O)OC2,–,0.0064% (inactive)
CNC(=O)COC(=O)NCCC1CCN(c2cccc(C)n2)CC1,–,-5.35% (inactive)
Cc1nn(C)c(COc2ccc(N3CCN(S(=O)(=O)N(C)C)CC3)cc2)c1-c1cccc2c(CCCOc3cccc4ccccc34)c(C(=O)O)n(CCN3CCOCC3)c12,–,-0.0408% (inactive)
CCCCS(=O)(=O)Nc1ncnc(OCCOc2ncc(Br)cn2)c1-c1ccc(Br)cc1,–,1.6% (inactive)
C[C@H]1C[C@H]2[C@@H]3CCC4=CC(=O)C=C[C@]4(C)[C@@]3(F)[C@@H](O)C[C@]2(C)[C@@]1(O)C(=O)COP(=O)(O)O,inactive,–
CC(C)(O)c1ccc2c(c1)C(O)CC1C(C)(C(=O)O)CCCC21C (stereo unspecified),inactive,–
COc1cc(CCc2ccccc2)c(C(=O)O)c2c1CC(C(C)(C)O)O2 (stereo unspecified),inactive,–
CCCCCCc1cccc(NC(=O)[C@H](N)CCP(=O)(O)O)c1,–,-1.22% (inactive)
CC(C)CC(=O)n1cc(C(N)=O)c(=O)cc1C(O)c1ccccc1 (stereo unspecified),–,0.668% (inactive)
CC(C)C(C#N)O[C@@H]1O[C@H](CO[C@@H]2OC[C@](O)(CO)[C@H]2O)[C@@H](O)[C@H](O)[C@H]1O (stereo partly specified),–,3.22% (inactive)
COc1ccc(/C=C/C(=O)O[C@H]2[C@@H]3C=CO[C@@H](O[C@@H]4O[C@H](CO)[C@@H](O)[C@H](O)[C@H]4O)[C@@H]3[C@@]3(CO)O[C@@H]23)cc1O,–,2.14% (inactive)
C=C1CC23CC1(O)CCC2C1=CC2OC(=O)C(C)(C2O)C1C3C(=O)O (stereo unspecified),–,-19.3% (inactive)
COc1cc(/C=C/C(=O)OC[C@H]2O[C@H](O[C@]3(CO)O[C@H](CO)[C@@H](O)[C@@H]3O)[C@H](O)[C@@H](O)[C@@H]2O)cc(OC)c1O,–,-20.7% (inactive)
C(#Cc1cccc(CN2CCOCC2)c1)CCN1CCCCC1,–,1.81% (inactive)
COc1cc(C)c(C(=O)O[C@H]2[C@@H](O)[C@H](n3ccc(=O)[nH]c3=O)O[C@@H]2CO)c(OC)c1,–,-2.57% (inactive)
C[C@@]12C[C@]3(O)O[C@H](O1)[C@]1(COC(=O)c4ccccc4)[C@H]3C[C@@]12O[C@@H]1O[C@H](COC(=O)c2ccccc2)[C@@H](O)[C@H](O)[C@H]1O,–,1.22% (inactive)
C[C@@H]1O[C@@H](O[C@H]2[C@H](O)[C@@H](C(=O)O)O[C@@H](O[C@H]3CC[C@@]4(C)C(CC[C@]5(C)C4CC=C4C6CC(C)(C)CC[C@]6(C(=O)O)CC[C@]45C)C3(C)C)[C@@H]2O[C@@H]2O[C@H](CO)[C@@H](O)[C@H](O)[C@H]2O)[C@H](O)[C@H](O)[C@H]1O (stereo partly specified),–,1.81% (inactive)
CC(=O)N1CCN(NC(=O)c2ccc(F)cc2)CC1,–,-3.31% (inactive)
